# Among all 96,000 compounds or so, about 19,000 (20%) were called active. These entries were drawn from the full list. A number with no mark means an inactive call.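 How the source made its calls: active means blocking of liver enzyme CYP2C9 beyond about 50% at 5 µM (limit read from the data); inactive means the rest.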 Residues, ends and D or L forms follow the SMILES beside them. *: point of attachment. Bz = O=C(c1ccccc1)*
# Molecular target: Cytochrome P450 2C9 (Homo sapiens) (UniProt P11712)
# Test: blockers of cytochrome P450 2C9 activity – biochemical, luminescence, ADME assay, primary screen (AID 777)
# Settings: CYP2C9 Supersomes, luciferin-H conversion, at 5 µM, hits give high values
# Chain of Cytochrome P450 2C9 (Homo sapiens) (P11712 whole entry, looked up): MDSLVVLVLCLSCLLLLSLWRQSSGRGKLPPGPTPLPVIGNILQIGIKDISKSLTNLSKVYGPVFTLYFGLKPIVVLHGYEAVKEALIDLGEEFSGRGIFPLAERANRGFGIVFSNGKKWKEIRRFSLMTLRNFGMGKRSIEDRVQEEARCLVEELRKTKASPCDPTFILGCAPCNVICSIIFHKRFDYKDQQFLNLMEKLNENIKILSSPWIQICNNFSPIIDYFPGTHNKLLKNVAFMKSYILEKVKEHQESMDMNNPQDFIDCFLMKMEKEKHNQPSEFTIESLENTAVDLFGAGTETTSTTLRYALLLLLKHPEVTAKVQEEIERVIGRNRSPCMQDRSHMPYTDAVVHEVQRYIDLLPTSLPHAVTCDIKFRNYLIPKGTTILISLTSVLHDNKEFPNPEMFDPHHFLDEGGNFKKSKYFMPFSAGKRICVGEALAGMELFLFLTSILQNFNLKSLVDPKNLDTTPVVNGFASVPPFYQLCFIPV
row,Compound,inhibition
1,COc1ccccc1-n1cnc2cc(NS(=O)(=O)c3ccccc3)ccc21,82.5% (active)
2,CC/C(=N/Nc1ccccc1)c1cnnc(SC)n1,59% (active)
3,COc1ccc(OC)c(NC(=O)CSc2nc(N)c(-c3ccccc3)c(=O)[nH]2)c1,29.2%
4,CCC(=O)Nc1ccc(C(=O)Nc2ccc3c(c2)C(=O)N(CC2CCCO2)C3=O)cc1 (stereo unspecified),18.8%
5,Cc1cc(C)n(-c2cc(Oc3ccccc3)ncn2)n1,21.8%
6,O=C(CCC(=O)OCC(F)(F)C(F)F)NCc1ccccc1,4.8%
7,COc1cccc(OC)c1C(=O)Nc1nnc(C(C)C)s1,20.1%
8,O=C(CSc1nnc(-c2cccs2)n1Cc1ccco1)c1ccc2c(c1)OCO2,69.4% (active)
9,CS(=O)(=O)N(CC(=O)N1CCN(Cc2ccccc2)CC1)c1ccc2c(c1)OCCO2,-0.9%
10,Cc1cc(=O)cc(C)[nH]1,-13.9%
11,CC(NC(=O)c1cc(-c2ccccc2)on1)c1ccccc1 (stereo unspecified),-23.7%
12,O=C(CCN1C(=O)COc2ccccc21)NCCCN1CCN(c2ccc(F)cc2)CC1,3.9%
13,COCC(C)n1c(SCc2ccc(C(=O)OC)o2)nc2ccccc2c1=O (stereo unspecified),52.9% (active)
14,CCN(CC(=O)NC(C)C)C(=O)CCNC(=O)c1ccc(Cl)cc1,6.3%
15,COc1ccccc1N1CCN(C(=O)CN(Cc2ccc(Cl)cc2)S(C)(=O)=O)CC1,41.4%
16,O=c1c2ccccc2nc(N/N=C/c2ccccc2)n1O,-1.4%
17,CCN1CCN(c2ccc([N+](=O)[O-])cc2C(=O)c2ccc(Cl)cc2)CC1,-60.5%
18,Cc1cc([N+](=O)[O-])c(-c2ccc(/C=N/n3cnnc3)o2)cc1Cl,77% (active)
19,COc1ccc(-c2c3c(=O)n(C)c(=O)n(C)c3cn2-c2cccc(OC)c2)cc1,4.2%
20,N#CC1=C(N)Oc2n[nH]c(CSc3ccccc3)c2C12C(=O)Nc1ccccc12 (stereo unspecified),24.3%
21,COc1ccccc1C(=O)NN1C(=O)C2C3C=CC(O3)C2C1=O (stereo unspecified),-18.8%
22,COc1ccc(/C=N/Nc2nc3ccccc3c(=O)[nH]2)cc1,9.9%
23,COc1ccc(-n2c(C)cc(C(=O)CSc3nnc(-c4cccs4)o3)c2C)cc1,90.8% (active)
24,O=C(NCC12CC3CC(C1)CC(CNC(=O)N1CCCC1)(C3)C2)N1CCCC1,-12.3%
25,C=CCOc1ccc(Cl)cc1CNCCCN1CCOCC1,9.4%
26,Oc1ccc(/C=N/NC2=NCCCCC2)c(O)c1,-17.7%

row,Compound,inhibition
1,Cn1c(=O)c2c(nc(N3CCCCCC3)n2CC(=O)c2ccc(Br)cc2)n(C)c1=O,15.6%
2,CCC12CN3CC(CC)(CN(C1)C31C(=O)N(C)c3ccc(C)cc31)C2=O (stereo unspecified),3.6%
3,Cc1ccnc(N2CCN(C(=O)CSc3nc4ccccc4nc3N3CCCCC3)CC2)c1,98.5% (active)
4,COCCNc1nc(-n2nc(C)cc2C)nc2sc3c(c12)CCCC3,16.5%
5,COc1cc(C2C(C(=O)c3sc(C)nc3C)=C(O)C(=O)N2CCN(C)C)cc(OC)c1OC (stereo unspecified),79% (active)
6,Nc1nonc1-c1noc(-c2ccc(Br)o2)n1,2.6%
7,Cc1cccc(NC(=O)Nc2cccc(Oc3c(F)c(F)c(F)c(F)c3F)c2)c1,20.6%
8,CC1CCN(C(NC(=O)c2ccco2)C(=O)c2ccccc2)CC1 (stereo unspecified),71.6% (active)
9,O=C(NCc1ccc2c(c1)OCO2)C1CCCN(S(=O)(=O)c2cccs2)C1 (stereo unspecified),92.5% (active)
10,COc1ccccc1Cc1nc(-c2ccc(C)cc2)no1,7.1%
11,O=C(CSc1ccccc1)Nc1ccc(NC(=O)c2ccco2)cc1,42.7%
12,O=S(=O)(NCc1ccccc1Cl)c1cnc[nH]1,28.8%
13,N#CC1=C(SCc2ccc(C#N)cc2)N=C(N)C(c2nc(-c3ccccc3)cs2)C12CCCCC2 (stereo unspecified),98.6% (active)
14,O=C(Cc1ccc2c(c1)CCCC2)Nc1ccccc1Cl,13.7%
15,Cc1ccc(N2CCN(C3=NC(=O)/C(=C\c4cccs4)S3)CC2)cc1,-127%
16,Cn1c(=NC(=O)C2CC2)sc2cc(F)cc(F)c21,-15.8%
17,COC(=O)c1ccc(N(CC(=O)NC2CCCC2)C(=O)CNC(=O)c2ccco2)cc1,28.7%
18,COCCOC(=O)C1=C(C)Nc2nc(C)nn2C1c1ccccc1 (stereo unspecified),16.7%
19,Cc1ccc(S(=O)(=O)c2ccc(Oc3ccccc3)cc2)cc1,-5.1%
20,COc1ccc(NC(=O)C2CCCN(S(=O)(=O)c3cccc4cccnc34)C2)cc1OC (stereo unspecified),-15.1%
21,COc1ccc(CN2C(=O)CN=C2Nc2ccc(C)cc2C)cc1,31.5%
22,O=C(NC(Cc1ccccc1)C(=O)N1CCCC1C(=O)O)c1ccccc1 (stereo not drawn) (Bz-Phe-Pro-OH; configuration not given here),-5.7%
23,Cc1ccc(CNC(=O)C2CC(=O)N(C3CCCCCCC3)C2)cc1 (stereo unspecified),-1.3%
24,CCOC(=O)c1[nH]c2ccccc2c1N=C(C)N(CC)CC,-6.5%
25,COc1ccc(-c2c(C(C)=O)c(C)nc3sc4c(=O)n(-c5ccc(C)cc5)nnc4c23)cc1,85.6% (active)
26,COc1ccccc1Nc1ncc(C(C)=O)c(C)n1,18.7%

row,Compound,inhibition
1,Cc1nc(CNS(=O)(=O)c2ccc(Oc3ccccc3)cc2)cs1,39.1%
2,NC(=O)CSC1=Nc2ccccc2C2=NC(CCC(=O)NCc3ccc(F)cc3)C(=O)N12 (stereo unspecified),16.8%
3,COc1ccc(-c2cc(C3CCN(c4ncccc4[N+](=O)[O-])CC3)[nH]n2)cc1,97.2% (active)
4,CC(C)OCCCNc1nc2c(c(=O)n(Cc3ccccc3F)c(=O)n2C)n1C,22.3%
5,CCCN(c1ccc(C(C)C)cc1)S(=O)(=O)c1c(C)[nH]c(=O)[nH]c1=O,21.6%
6,COc1ccc(OC)c(Nc2nc(-c3ccc(O)c(O)c3)cs2)c1,24.3%
7,O=C(Nc1ccccc1)N1CCN(Cc2ccccc2)CC1,14.6%
8,COc1cc2[nH]c(=S)n(CCN3CCCCC3C)c(=O)c2cc1OC (stereo unspecified),23.6%
9,CCOC(=O)N1CCN(Cc2oc(CO)cc(=O)c2O)CC1,-4.5%
10,O=C(O)C1CCCCC1C(=O)Nc1ccc(Cl)cc1 (stereo unspecified),9.3%
11,Cc1ccc2nc(-c3ccccc3)cc(C(=O)O)c2c1,34.4%
12,Fc1ccc(OCc2nn3c(Cn4nnc5ccccc54)nnc3s2)cc1,23.6%
13,O=C(NCc1ccco1)c1sc2cccc(F)c2c1Cl,-26.6%
14,FC(F)(F)c1cccc(NC(=S)Nc2cccc(Cl)c2)c1,-83%
15,CC(=O)c1c(C)[nH]c(C(=O)NCc2ccc(C)cc2)c1C,49.2%
16,CCC(C)n1[nH]c(=O)cc1N (stereo unspecified),-5.6%
17,C/C(N)=C(\C#N)C(=O)NCCc1ccccn1,-7.1%
18,O=C(O)c1ccccc1-c1ccccc1C(=O)Nc1cccc2ccccc12,36%
19,CNC(=S)NNC(=O)c1sccc1OCc1ccccc1,12.2%
20,CC(C)C(c1nnnn1Cc1ccccc1)N1CCC(C(N)=O)CC1 (stereo unspecified),10.7%
21,COC(=O)c1sc2ncccc2c1OCc1ccc(Cl)cc1Cl,9.3%
22,Cc1cccc2cc(CN(Cc3cccs3)C(c3nnnn3C3CCCC3)C(C)C)c(=O)[nH]c12 (stereo unspecified),-38.3%
23,O=c1c2ccccc2nnn1CSc1nc2sc3c(c2c(=O)n1CC1CCCO1)CCC3 (stereo unspecified),84.8% (active)
24,CCOC(=O)c1sc(NC(=O)CSc2nnc(-c3ccco3)o2)c(C(=O)OCC)c1C,78.6% (active)
25,CCOC(=O)C1=C(CC)Nc2ccccc2N=C1NC(=O)c1cccc(S(=O)(=O)N2CCCC2)c1,90.2% (active)
26,CC(=O)c1c(C)[nH]c(C(=O)NCCCN2CCCC2)c1C,-3.6%

row,Compound,inhibition
1,O=C(Nc1ccccc1N1CCCCC1)c1cccc(F)c1,1.2%
2,COc1ccc(C(CC(=O)O)NC(=O)Cc2ccccc2)cc1 (stereo unspecified),-10.6%
3,O=C(Cn1nc(C(F)(F)F)c2c1CCC2)NCc1ccc(F)cc1,-216%
4,COc1ccc(OC)c(C(=O)c2ccc(C(=O)O)cc2)c1,9.5%
5,FC(F)(F)c1nc2ccccc2nc1N/N=C/c1ccc(Cl)cc1,21.3%
6,Cc1cc(O)cc(O)c1C(=O)Cc1cnn(-c2ccccc2)c1,63.4% (active)
7,COc1ccc(-n2nnnc2SCC(=O)c2ccc(OC)c(OC)c2)cc1,45.6%
8,CC1=CC(C)(C)Nc2ccc(OC(=O)C(Cc3ccccc3)N3C(=O)C4CCCCC4C3=O)cc21 (stereo unspecified),72.8% (active)
9,CCC1(C)N(O)C(C)(C)C(c2ccc(OC)cc2)=[N+]1[O-] (stereo unspecified),0.3%
10,CCOC(=O)Cn1c(=O)oc2cc(S(=O)(=O)NCC3CCCO3)ccc21 (stereo unspecified),11.7%
11,Cc1ccc(OCC(=O)N/N=C/c2ccncc2)cc1,86.7% (active)
12,CCOc1ccc(NC(=O)CCS(=O)(=O)c2cccc3nsnc23)cc1,33.7%
13,CC(=O)Nc1ccc(N2C(=O)CCC2=O)cc1C,16.4%
14,CCOC(=O)c1c(C)[nH]c(C(=O)COc2ccc3c(c2)OCO3)c1C,93% (active)
15,CCN1C(=O)C(CC(=O)Nc2cc(C)ccc2C)SC1=Nc1ccc(S(N)(=O)=O)cc1 (stereo unspecified),90.8% (active)
16,COc1ccc(-c2noc(-c3cccc(OC)c3OC)n2)cc1OC,-101%
17,CC(C)(CSc1nncn1/N=C/c1ccco1)NS(=O)(=O)c1ccc(Cl)cc1,61.2% (active)
18,Cc1cc(N2CCCC2=O)cc(C)c1S(N)(=O)=O,-21.5%
19,COc1ccc(S(=O)(=O)N2CCOCC2)cc1C(=O)Nc1nc2ccccc2s1,-3.9%
20,Cc1cc(C(F)(F)F)nn1CC(=O)N1CCCC1,1%
21,CCOCCOC(=O)C1=C(C)N(C)C(=O)NC1c1ccccc1F (stereo unspecified),-10.9%
22,COc1cc2cc(CN(CCN3CCCC3)C(=O)Nc3ccccc3Cl)c(=O)[nH]c2cc1OC,15%
23,Cc1ccccc1CS(=O)(=O)CC1(O)CCN(C(=O)c2cccc(C(F)(F)F)c2)CC1,4.9%
